# Among all 210,000 compounds or so, about 1,300 (0.62%) were called active.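 The calls were made as follows: active = inhibition of 40% or more; inactive = the rest.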 This excerpt belongs to a sample that is enriched for actives.
# Molecular target: Kallikrein-5 (Homo sapiens) (UniProt Q9Y337)
# Assay: human KLK5 protease inhibitors, primary screen, biochemical, 1536-well (AID 873);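 also: 0% = enzyme controls without compound and 100% = no-enzyme blanks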
# Conditions: recombinant hK5, fluorogenic AMC substrate cleavage; at 5 µM; hits give high values
# Chain of Kallikrein-5 (Homo sapiens) (Q9Y337 67-293 limits assumed): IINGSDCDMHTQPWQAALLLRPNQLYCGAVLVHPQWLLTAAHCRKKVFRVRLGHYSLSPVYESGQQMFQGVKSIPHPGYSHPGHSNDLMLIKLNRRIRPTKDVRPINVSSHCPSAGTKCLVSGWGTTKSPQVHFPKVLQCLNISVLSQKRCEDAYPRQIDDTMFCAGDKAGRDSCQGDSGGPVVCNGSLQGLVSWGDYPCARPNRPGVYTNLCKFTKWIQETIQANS
row,SMILES,inhibition
1,CC(C)c1ccc(-n2c(O)c(/C=N/N3CCOCC3)c(=O)[nH]c2=S)cc1,-2.01% (inactive)
2,O=c1[nH]c(=O)n(Cc2ccccc2)c(O)c1/C=N/Nc1c(F)c(F)c(F)c(F)c1F,3.18% (inactive)
3,O=C(O)COc1ccccc1/C=C1\C(=O)NC(=O)N(CCC2=CCCCC2)C1=O,0.1% (inactive)
4,CC(C)n1c(=O)c(C=Nc2ccc(Br)cc2)c(O)n(Cc2ccco2)c1=O,115% (active)
5,CN(C)CC1Oc2ccccc2OC1(O)c1ccccc1 (stereo not given),-2.65% (inactive)
